From PubChem BioAssay
“And” between values parts separate entries of the source, which are not always exact repeats. Equal entries are not always repeated. The source made the active and inactive calls. Cut-off read from the data, not from the text of the source, unless noted: active = nuclear beta-catenin stimulation mostly above about 4.2% (no sharp cut-off); inactive = mostly below about 10%.

What was measured:
[1] = hESC survival regulators, cell-based (AID 493140; call rule not given here;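 note: cells exposed to compounds for four days before counting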); conditions: human embryonic stem cell survival screen; stronger effect = higher value
[2] = liver-stage malaria parasite growth inhibition, primary screen, cell-based, HepG2, luciferase luminescence, HepG2 viability (AID 624349; in the data active = parasite load remaining mostly below about 12%, no sharp cut-off; inactive = mostly above about 10%;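 note: 100% = mean of DMSO negative control wells on the same plate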); conditions: P. berghei liver stage in HepG2, luciferase luminescence, concentration not given here; parasite load remaining: stronger effect = lower value; viability: measured here: HepG2 viability without parasites
[3] = stimulators of nuclear beta-catenin in C2C12, primary screen, imaging, WNT3A-conditioned medium, mouse C2C12, NPC library (AID 1117326); conditions: stronger effect = higher value; note: reference of the scale not given here
[4] = stimulators of insulin release from INS-1E, primary screen, cell-based, 5 mM glucose, NPC library (AID 1117329;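 active = compound raises insulin release from rat beta cells at 5 mM glucose, no numeric limit stated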; note: reference of the scale not given here); conditions: rat INS-1E insulin secretion, at 10 µM, stronger effect = higher value
[5] = growth inhibition of GSK3B-pretreated HCT116 cells – cell-based, CellTiter-Glo, 0.2 to 20 µM (AID 1117336;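 active = compounds lowering colon cancer cell viability after pretreatment blocking the GSK3B kinase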); conditions: HCT116 viability after GSK3B inhibitor, at 20 µM, stronger effect = higher value
[6] = inhibition of endothelial tube formation, primary screen, imaging, VEGF stimulated, CD31 staining, tube area, NPC library (AID 1117340;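 active = compound that reduces growth-factor-driven endothelial tube area in a mixed cell culture, no cutoff stated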); conditions: VEGF-stimulated ADSC/ECFC co-culture, at 10 µM, stronger effect = higher value
[7] = glucagon-like peptide 1 release enhancers, primary assay, NCI-H716 cell line, NPC library (AID 1117341;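 active = compound raises GLP1 secretion from the human gut endocrine cells, with no numeric limit stated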; note: reference of the scale not given here); conditions: NCI-H716 cells, at 10 µM, stronger effect = higher value
[8] = HCT116 colon cancer cell growth inhibition, primary screen, CellTiter-Glo luminescence, NPC library (AID 1117342;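 active = compounds that lower survival of HCT116 colon cancer cells in the luminescence readout, no numeric limit stated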); conditions: at 20 µM (top of the series)
[9] = CellTiter-Glo luminescent readout of SW480 viability loss, NPC library primary (AID 1117343;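 active = compounds that lower viability of the colon cancer cells in the luminescence readout, with no numeric limit stated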); conditions: CellTiter-Glo luminescence; at 20 µM (top of the series)
[10] = decreased DLD-1 cellular survival, CellTiter-Glo luminescent readout, NPC compound collection, primary HTS (AID 1117346;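 active = compounds that lower survival of DLD-1 colon cancer cells in the luminescence readout, no cutoff given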); conditions: DLD-1 viability, CellTiter-Glo luminescence; at 20 µM (top of the series)
[11] = sensitizers of A549 cells to miR-34 induction, primary screen, imaging, A549 dox-inducible miR-34, nuclei and caspase counts (AID 1347080;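 active = compounds whose cell count with miR-34 switched on is under 0.7 times the count with it off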); conditions: A549 miR-34 inducible, Hoechst nuclei count, 48 h
[12] = survival rescue of mitochondrial mutant cells in low glucose, primary screen, MELAS cybrids, Rieske KO mouse fibroblasts, CellTiter-Glo (AID 1508586;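 active = mean z-score across replicates of 1.96 or higher in either the MELAS or the Rieske mutant cell line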;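 note: z relative to plate mean and SD of compound and empty wells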)
[13] = measured here: relative caspase fold change +Dox/-Dox
[14] = measured here: total cells with miR-34 induction, stronger effect = lower value
[15] = measured here: total cells without miR-34 induction
[16] = MELAS cybrid survival, CellTiter-Glo 48 h, stronger effect = higher value
[17] = Rieske KO mouse fibroblast survival, CellTiter-Glo 72 h
[18] = stronger effect = lower value, cell number ratio, induced over uninduced

SMILES	survival [1]	parasite load remaining [2]	viability [2]	nuclear beta-catenin stimulation ([3]; at 10 µM)	nuclear beta-catenin stimulation ([3]; stimulation, at 2 µM) [%]	insulin secretion stimulation [4]	viability decrease [5]	tube area decrease [6]	GLP1 secretion stimulation [7]	inhibition of viability [8]	viability decrease (inhibition) [9]	viability decrease (inhibition) [10]	fold change ([11]; stronger effect = lower value)	fold change [11, 13]	cell count [11, 14]	cell count [11, 15]	z-score [12, 16]	z-score [12, 17]	fold change [11, 18]
OC(c1ccccc1)(c1ccccc1)C1CCNCC1	34.8 (inactive)	42.4% (inactive) and 92.2% (inactive)	47.4% and 92.3%	-0.1% (inactive)	0.4	17.4% (inactive)	-5.8% (inactive)	27.7% (inactive)	0.1% (inactive)	-10.1% (inactive)	117% (active)	2.9% (inactive)	0.979 (inactive) and 0.871 (inactive)	1.21 and 1	8990 and 7950	9180 and 9130	-0.109 (inactive) and -0.124 (inactive)	-0.152 and 0.513	
CCNCC(O)c1cccc(O)c1 (stereo not given)	9.33 (inactive)	95% (inactive)	69.4%	-1.1% (inactive)	2.2	0.6% (inactive)	-11.3% (inactive)	0.2% (inactive)	-2.7% (inactive)	1.7% (inactive)	15.1% (inactive)	-2.7% (inactive)		0.593	9690	10400	0.575 (inactive)	0.102	0.936 (inactive)
CC(C)NCC(O)c1ccccc1Cl (stereo not given)				-0.5% (inactive)	0.8	11.3% (inactive)	-4.5% (inactive)	8.9% (inactive)	3.1% (inactive)	0.8% (inactive)	23.3% (inactive)	9% (inactive)		0.533	8950	9320	-0.27 (inactive)	-0.204	0.961 (inactive)
CCOC(=O)c1ccccc1C(=O)OCC				-0.2% (inactive)	-0.3	2.85% (inactive)			0.4% (inactive)										
CN(C)CCc1ccc(O)cc1				-0.3% (inactive)	1.5	-0.4% (inactive)	1.5% (inactive)	4.1% (inactive)	1.1% (inactive)	4.7% (inactive)	1.9% (inactive)	-0.4% (inactive)		0.849	9070	9990	-0.277 (inactive)	0.765	0.908 (inactive)
